# Assay results taken from ChEMBL document CHEMBL2218924, “A broad activity screen in support of a chemogenomic map for kinase signalling research and drug discovery” (Biochem J, 2013).
# What was measured:
# [1] = target: T1, Casein kinase II (Homo sapiens) (UniProt P67870+P68400+P19784); settings: at 1 µM
# [2] = target: T1, Casein kinase II (Homo sapiens); settings: at 10 µM
# [3] = target: Casein kinase II subunit alpha' (Homo sapiens) (UniProt P19784); settings: at 1 µM
# [4] = target: Casein kinase II subunit alpha' (Homo sapiens) (UniProt P19784); settings: at 10 µM
# [5] = target: Dual specificity protein kinase CLK2 (Homo sapiens) (UniProt P49760); settings: at 1 µM
# Sequence of Dual specificity protein kinase CLK2 (Homo sapiens) (P49760 whole entry, looked up): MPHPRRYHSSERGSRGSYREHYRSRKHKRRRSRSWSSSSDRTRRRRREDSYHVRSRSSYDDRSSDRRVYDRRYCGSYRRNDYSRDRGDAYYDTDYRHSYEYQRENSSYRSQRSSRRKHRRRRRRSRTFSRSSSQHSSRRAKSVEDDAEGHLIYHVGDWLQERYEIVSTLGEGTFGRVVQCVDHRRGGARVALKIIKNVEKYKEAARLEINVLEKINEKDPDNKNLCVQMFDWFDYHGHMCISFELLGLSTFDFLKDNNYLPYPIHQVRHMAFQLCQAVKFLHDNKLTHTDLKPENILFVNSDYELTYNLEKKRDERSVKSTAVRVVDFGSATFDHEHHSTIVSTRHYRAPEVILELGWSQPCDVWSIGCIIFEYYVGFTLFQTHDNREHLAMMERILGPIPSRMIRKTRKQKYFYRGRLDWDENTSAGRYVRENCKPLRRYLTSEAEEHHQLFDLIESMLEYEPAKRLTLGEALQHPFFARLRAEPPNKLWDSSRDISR
# [6] = target: Dual specificity protein kinase CLK2 (Homo sapiens) (UniProt P49760); settings: at 10 µM
# [7] = target: Dual specificity protein kinase CLK3 (Homo sapiens) (UniProt P49761); settings: at 1 µM
# Sequence of Dual specificity protein kinase CLK3 (Homo sapiens) (P49761 whole entry, looked up): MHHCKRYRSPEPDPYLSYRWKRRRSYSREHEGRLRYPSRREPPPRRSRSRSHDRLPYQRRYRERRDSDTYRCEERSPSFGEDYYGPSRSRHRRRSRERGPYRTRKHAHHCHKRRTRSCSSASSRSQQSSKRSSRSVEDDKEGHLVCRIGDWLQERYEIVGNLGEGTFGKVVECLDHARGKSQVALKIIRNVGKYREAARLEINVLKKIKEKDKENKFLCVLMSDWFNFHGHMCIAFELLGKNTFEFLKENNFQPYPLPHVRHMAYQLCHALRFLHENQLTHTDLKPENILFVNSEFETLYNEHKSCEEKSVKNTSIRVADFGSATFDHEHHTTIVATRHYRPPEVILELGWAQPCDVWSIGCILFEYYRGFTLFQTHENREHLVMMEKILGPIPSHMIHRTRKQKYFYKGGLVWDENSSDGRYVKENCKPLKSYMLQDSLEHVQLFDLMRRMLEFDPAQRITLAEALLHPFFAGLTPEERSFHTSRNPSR
# [8] = target: Dual specificity protein kinase CLK3 (Homo sapiens) (UniProt P49761); settings: at 10 µM
# [9] = target: Tyrosine-protein kinase CSK (Homo sapiens) (UniProt P41240); settings: at 1 µM
# Sequence of Tyrosine-protein kinase CSK (Homo sapiens) (P41240 2-450 limits assumed): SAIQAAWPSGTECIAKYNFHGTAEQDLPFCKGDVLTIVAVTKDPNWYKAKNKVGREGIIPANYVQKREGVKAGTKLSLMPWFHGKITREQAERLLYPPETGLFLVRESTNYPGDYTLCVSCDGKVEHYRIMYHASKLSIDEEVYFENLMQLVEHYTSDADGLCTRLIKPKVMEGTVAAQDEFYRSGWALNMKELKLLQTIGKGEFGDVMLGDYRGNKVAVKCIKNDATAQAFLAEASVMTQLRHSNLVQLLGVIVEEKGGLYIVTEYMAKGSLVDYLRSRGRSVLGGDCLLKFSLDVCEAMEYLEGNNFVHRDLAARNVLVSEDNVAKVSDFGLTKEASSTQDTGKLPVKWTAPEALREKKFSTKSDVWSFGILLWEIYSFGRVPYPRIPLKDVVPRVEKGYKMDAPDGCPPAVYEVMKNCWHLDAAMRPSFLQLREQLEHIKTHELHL
# [10] = target: Tyrosine-protein kinase CSK (Homo sapiens) (UniProt P41240); settings: at 10 µM
# [11] = target: Calcium/calmodulin-dependent protein kinase type 1 (Homo sapiens) (UniProt Q14012); settings: at 1 µM
# Sequence of Calcium/calmodulin-dependent protein kinase type 1 (Homo sapiens) (Q14012 whole entry, looked up): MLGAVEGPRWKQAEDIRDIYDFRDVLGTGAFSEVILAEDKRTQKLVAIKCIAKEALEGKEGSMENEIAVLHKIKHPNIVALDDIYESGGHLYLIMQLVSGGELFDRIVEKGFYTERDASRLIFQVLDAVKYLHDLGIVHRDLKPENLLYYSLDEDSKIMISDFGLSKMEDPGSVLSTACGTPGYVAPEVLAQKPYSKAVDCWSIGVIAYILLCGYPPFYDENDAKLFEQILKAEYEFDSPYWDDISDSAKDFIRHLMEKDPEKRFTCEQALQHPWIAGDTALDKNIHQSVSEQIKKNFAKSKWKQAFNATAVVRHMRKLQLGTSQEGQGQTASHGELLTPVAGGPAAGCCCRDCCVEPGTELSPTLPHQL
# [12] = target: Calcium/calmodulin-dependent protein kinase type 1 (Homo sapiens) (UniProt Q14012); settings: at 10 µM
# [13] = target: Calcium/calmodulin-dependent protein kinase type II subunit beta (Homo sapiens) (UniProt Q13554); settings: at 1 µM
# Sequence of Calcium/calmodulin-dependent protein kinase type II subunit beta (Homo sapiens) (Q13554 whole entry): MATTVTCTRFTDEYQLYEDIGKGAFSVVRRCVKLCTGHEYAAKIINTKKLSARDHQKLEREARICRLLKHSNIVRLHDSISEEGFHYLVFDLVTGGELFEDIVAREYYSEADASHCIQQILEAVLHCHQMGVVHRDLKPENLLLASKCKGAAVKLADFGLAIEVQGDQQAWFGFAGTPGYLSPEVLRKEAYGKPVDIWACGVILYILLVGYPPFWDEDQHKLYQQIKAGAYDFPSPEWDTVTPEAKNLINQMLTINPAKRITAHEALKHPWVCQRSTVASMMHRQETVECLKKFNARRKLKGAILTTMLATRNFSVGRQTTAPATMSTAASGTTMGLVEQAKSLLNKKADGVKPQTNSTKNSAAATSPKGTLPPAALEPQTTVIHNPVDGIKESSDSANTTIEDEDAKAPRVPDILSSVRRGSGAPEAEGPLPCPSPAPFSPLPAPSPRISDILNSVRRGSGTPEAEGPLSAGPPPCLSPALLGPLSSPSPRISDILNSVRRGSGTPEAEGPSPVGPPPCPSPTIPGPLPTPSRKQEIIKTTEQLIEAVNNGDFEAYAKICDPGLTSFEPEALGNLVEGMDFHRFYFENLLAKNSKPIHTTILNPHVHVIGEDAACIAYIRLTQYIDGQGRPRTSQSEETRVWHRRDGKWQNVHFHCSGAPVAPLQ
# [14] = target: Calcium/calmodulin-dependent protein kinase type II subunit beta (Homo sapiens) (UniProt Q13554); settings: at 10 µM
# [15] = target: Calcium/calmodulin-dependent protein kinase type II subunit gamma (Homo sapiens) (UniProt Q13555); settings: at 1 µM
# Sequence of Calcium/calmodulin-dependent protein kinase type II subunit gamma (Homo sapiens) (Q13555 whole entry): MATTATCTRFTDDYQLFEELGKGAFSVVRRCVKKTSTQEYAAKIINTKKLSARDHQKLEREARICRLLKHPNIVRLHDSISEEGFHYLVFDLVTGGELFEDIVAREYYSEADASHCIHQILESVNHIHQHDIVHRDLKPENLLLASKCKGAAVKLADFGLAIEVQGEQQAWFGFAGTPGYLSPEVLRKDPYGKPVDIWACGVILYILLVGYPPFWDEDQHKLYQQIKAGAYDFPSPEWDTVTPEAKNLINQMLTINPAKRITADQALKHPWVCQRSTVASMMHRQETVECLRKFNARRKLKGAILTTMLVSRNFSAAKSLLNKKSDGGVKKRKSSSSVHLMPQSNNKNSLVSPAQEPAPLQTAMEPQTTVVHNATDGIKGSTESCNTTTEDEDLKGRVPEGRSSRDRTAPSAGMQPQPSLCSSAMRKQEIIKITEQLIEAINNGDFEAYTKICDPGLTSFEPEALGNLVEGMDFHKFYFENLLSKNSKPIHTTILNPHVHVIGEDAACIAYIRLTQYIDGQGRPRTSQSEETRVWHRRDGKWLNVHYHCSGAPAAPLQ
# [16] = target: Calcium/calmodulin-dependent protein kinase type II subunit gamma (Homo sapiens) (UniProt Q13555); settings: at 10 µM
# [17] = target: Calcium/calmodulin-dependent protein kinase type II subunit delta (Homo sapiens) (UniProt Q13557); settings: at 1 µM
# Sequence of Calcium/calmodulin-dependent protein kinase type II subunit delta (Homo sapiens) (Q13557 whole entry): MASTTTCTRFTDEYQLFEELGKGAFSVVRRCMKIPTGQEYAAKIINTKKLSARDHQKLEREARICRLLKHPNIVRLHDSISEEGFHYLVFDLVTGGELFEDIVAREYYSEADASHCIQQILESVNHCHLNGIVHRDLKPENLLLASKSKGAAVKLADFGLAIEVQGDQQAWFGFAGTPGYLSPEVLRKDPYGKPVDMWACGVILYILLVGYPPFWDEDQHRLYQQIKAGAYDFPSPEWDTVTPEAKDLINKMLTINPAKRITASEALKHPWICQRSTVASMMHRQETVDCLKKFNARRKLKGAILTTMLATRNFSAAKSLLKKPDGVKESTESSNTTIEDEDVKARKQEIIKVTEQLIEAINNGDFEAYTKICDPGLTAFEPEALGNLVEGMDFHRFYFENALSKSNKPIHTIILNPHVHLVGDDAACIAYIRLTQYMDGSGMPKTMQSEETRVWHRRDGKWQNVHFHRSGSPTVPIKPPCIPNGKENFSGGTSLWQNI
# [18] = target: Calcium/calmodulin-dependent protein kinase type II subunit delta (Homo sapiens) (UniProt Q13557); settings: at 10 µM
# [19] = target: T2, Calcium/calmodulin-dependent protein kinase type IV (Homo sapiens) (UniProt Q16566); settings: at 1 µM
# T2 sequence (whole entry): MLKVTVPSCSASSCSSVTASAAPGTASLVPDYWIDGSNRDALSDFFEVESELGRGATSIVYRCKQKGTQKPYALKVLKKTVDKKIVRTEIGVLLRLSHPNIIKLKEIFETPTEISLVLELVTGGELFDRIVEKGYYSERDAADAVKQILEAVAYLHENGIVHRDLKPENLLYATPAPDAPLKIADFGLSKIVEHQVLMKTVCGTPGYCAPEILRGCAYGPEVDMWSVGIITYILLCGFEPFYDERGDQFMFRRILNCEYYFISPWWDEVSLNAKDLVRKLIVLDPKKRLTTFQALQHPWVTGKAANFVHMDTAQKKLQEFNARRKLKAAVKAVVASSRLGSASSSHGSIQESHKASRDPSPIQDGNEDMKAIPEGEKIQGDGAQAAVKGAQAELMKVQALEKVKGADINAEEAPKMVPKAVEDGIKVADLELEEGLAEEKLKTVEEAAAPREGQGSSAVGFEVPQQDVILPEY
# [20] = target: T2, Calcium/calmodulin-dependent protein kinase type IV (Homo sapiens); settings: at 10 µM
# Sequence of Casein kinase II subunit alpha' (Homo sapiens) (P19784 whole entry, looked up): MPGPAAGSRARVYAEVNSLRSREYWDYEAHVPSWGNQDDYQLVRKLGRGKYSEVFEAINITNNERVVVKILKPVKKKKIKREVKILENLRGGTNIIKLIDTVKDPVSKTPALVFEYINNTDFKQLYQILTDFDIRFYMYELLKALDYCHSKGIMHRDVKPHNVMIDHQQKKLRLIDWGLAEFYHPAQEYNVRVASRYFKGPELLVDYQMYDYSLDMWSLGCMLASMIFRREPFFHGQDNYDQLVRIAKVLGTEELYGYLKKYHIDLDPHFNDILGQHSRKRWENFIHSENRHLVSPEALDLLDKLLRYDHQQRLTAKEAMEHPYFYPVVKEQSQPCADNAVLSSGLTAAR
# T1 sequence (P19784 whole entry, looked up): as above
# T1 sequence (P67870 whole entry, looked up): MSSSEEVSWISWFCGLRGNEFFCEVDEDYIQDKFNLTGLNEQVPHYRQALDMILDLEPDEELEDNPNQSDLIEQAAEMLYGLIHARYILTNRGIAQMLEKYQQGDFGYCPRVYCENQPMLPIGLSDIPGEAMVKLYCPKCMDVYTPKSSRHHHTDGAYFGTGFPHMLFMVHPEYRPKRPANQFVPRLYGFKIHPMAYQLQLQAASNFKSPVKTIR
# T1 sequence (P68400 whole entry, looked up): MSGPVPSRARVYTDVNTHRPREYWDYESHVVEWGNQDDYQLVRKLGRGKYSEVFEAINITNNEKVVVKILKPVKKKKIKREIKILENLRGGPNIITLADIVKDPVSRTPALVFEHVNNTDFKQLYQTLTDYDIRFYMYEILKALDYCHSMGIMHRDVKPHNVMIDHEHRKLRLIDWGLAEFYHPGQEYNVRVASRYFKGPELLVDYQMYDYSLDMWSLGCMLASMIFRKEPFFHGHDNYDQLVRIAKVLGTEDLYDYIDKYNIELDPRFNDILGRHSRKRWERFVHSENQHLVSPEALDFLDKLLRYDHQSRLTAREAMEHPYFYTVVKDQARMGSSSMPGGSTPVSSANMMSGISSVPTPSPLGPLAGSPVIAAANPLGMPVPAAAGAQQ
SMILES,residual activity [1],residual activity [2],residual activity [3],residual activity [4],residual activity [5],residual activity [6],residual activity [7],residual activity [8],residual activity [9],residual activity [10],residual activity [11],residual activity [12],residual activity [13],residual activity [14],residual activity [15],residual activity [16],residual activity [17],residual activity [18],residual activity [19],residual activity [20]
Cc1nc(-c2ccccc2)c(-c2ccncc2)o1,103%,98%,102%,92%,114%,96%,82%,84%,108%,104%,104%,89%,97%,86%,97%,83%,104%,81%,108%,112%
O=C1NC(=O)/C(=C\c2ccc3nccnc3c2)S1,-13%,-12%,-12%,-5%,43%,6%,19%,-1%,102%,99%,109%,80%,65%,18%,91%,34%,76%,28%,109%,84%
O=C1NC(=O)/C(=C/c2ccc3c(c2)OC(F)(F)O3)S1,32%,2%,52%,0%,116%,75%,91%,94%,121%,117%,86%,83%,94%,71%,102%,86%,106%,82%,99%,72%
COc1cc2ncnc(N3CCN(C(=O)Nc4ccc(Oc5ccccc5)cc4)CC3)c2cc1OC,87%,105%,111%,65%,84%,55%,64%,68%,109%,113%,104%,97%,80%,89%,111%,100%,104%,93%,122%,97%
COc1ccc(C(=O)Nc2sc3c(c2C(N)=O)CCCC3)cc1OC,95%,115%,126%,91%,90%,82%,50%,52%,101%,99%,102%,75%,83%,73%,86%,66%,86%,66%,107%,85%
O=C1NC(=O)c2c1c1c3ccccc3[nH]c1c1[nH]c3cc(Br)ccc3c21,104%,94%,96%,86%,98%,87%,82%,81%,96%,84%,89%,70%,92%,66%,18%,21%,15%,18%,103%,99%
O=c1cc(-c2cccc3c2Sc2ccccc2S3)oc(N2CCOCC2)c1,106%,109%,107%,104%,104%,92%,100%,87%,103%,99%,113%,87%,96%,82%,101%,85%,96%,84%,114%,98%
Oc1n[nH]c2nnc(-c3c(-c4ccccc4)nn4ccccc34)cc12,92%,82%,110%,91%,114%,118%,85%,96%,93%,84%,92%,79%,91%,80%,90%,78%,87%,82%,105%,96%
N#CCCc1ccc2c(c1)-c1[nH]c3ccc([N+](=O)[O-])cc3c1CC(=O)N2,,,,,,,,,,,,,54%,32%,6%,1%,10%,3%,,
CO[C@@H]1[C@H](N(C)C(=O)c2ccccc2)C[C@H]2O[C@]1(C)n1c3ccccc3c3c4c(c5c6ccccc6n2c5c31)C(=O)NC4,73%,97%,117%,102%,17%,9%,,4%,82%,78%,84%,29%,18%,4%,10%,-1%,5%,1%,98%,50%
O=C1Nc2ccc(Br)cc2/C1=C\c1cc2c([nH]1)CCCC2,77%,117%,120%,,106%,101%,,53%,118%,102%,105%,,72%,69%,20%,16%,18%,20%,135%,
CC#CC(=O)Nc1cc2c(Nc3ccc(F)c(Cl)c3)ncnc2cn1,78%,114%,120%,86%,103%,88%,83%,125%,103%,99%,98%,80%,91%,84%,108%,93%,107%,97%,121%,87%
Cc1cccc(-c2[nH]c(C(C)(C)C)nc2-c2ccc3c(c2)OCO3)n1,,132%,,,,,90%,145%,,,,,93%,88%,,99%,105%,99%,129%,88%
CO[C@H]1C[C@@H]2CC[C@@H](C)[C@@](O)(O2)C(=O)C(=O)N2CCCC[C@H]2C(=O)O[C@H]([C@H](C)C[C@@H]2CC[C@@H](O)[C@H](OC)C2)CC(=O)[C@H](C)/C=C(\C)[C@@H](O)[C@@H](OC)C(=O)[C@H](C)C[C@H](C)/C=C/C=C/C=C/1C,99%,98%,,105%,118%,137%,80%,95%,112%,95%,108%,84%,92%,79%,103%,96%,109%,99%,131%,119%
Nc1cccc(-c2cc3c(Oc4cccc(O)c4)ncnc3[nH]2)c1,101%,105%,,,93%,50%,75%,63%,79%,21%,88%,66%,75%,23%,40%,10%,42%,10%,,
